The structures appear in SMILES notation. Unmarked numbers belong to inactive results. Records with an inconclusive call do not appear. Calls of active or inactive are those of the source. The call rests on the fitted dose curve.

This is an account of results in PubChem BioAssay (Tox21).

For test [1], the target named is Acetylcholinesterase (Homo sapiens) (UniProt P22303). Kind of test: Acetylcholinesterase (AChE) small molecule antagonists: colormetric cell-based qHTS assay (AID 1347395). Further: nearly all actives have a fitted effect of over 30% in size. Further: potency means the concentration at half of the fitted maximal effect. The procedure, abridged:
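Colorimetric read-out: DTNB detects thiocholine released when cellular AChE in SH-SY5Y cells hydrolyses acetylthiocholine. Cells attached overnight, received compound for 30 min at 37 C, then substrate mix for 90 min at 37 C.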

Test [2] has the same target. Nature of the test: Acetylcholinesterase (AChE) small molecule antagonists: enzyme-based qHTS assay (AID 1347397). Further: nearly all actives have a fitted effect of over 55% in size. Further: potency means the concentration at half of the fitted maximal effect. The following applies: Potency: AChE enzyme activity inhibition; outcome: AChE enzyme activity inhibition. The method in brief: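 Human recombinant acetylcholinesterase; substrate acetylthiocholine; thiocholine quantified with DTNB (colorimetric). Compound preincubation 30 min RT; reaction 10 min RT.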

Test [3] shares this target. Nature of the test: Acetylcholinesterase (AChE) small molecule antagonists: fluorescence cell-based qHTS assay (AID 1347398). Further: nearly all actives have a fitted effect of over 50% in size. Further: potency means the concentration at half of the fitted maximal effect. The following applies: Potency: AChE activity; outcome: AChE activity. The procedure, abridged: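 Thiocholine generated from acetylthiocholine by SH-SY5Y cell AChE is detected with Thiolite Green (Ex/Em 490/520 nm) after 40 min at room temperature, following 30 min compound pretreatment at 37 C.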

Test [4] shares this target. Nature of the test: Acetylcholinesterase (AChE) small molecule antagonists: enzyme-based qHTS assay with human liver microsomes (AID 1347399). Further: nearly all actives have a fitted effect of over 60% in size. The following applies: Potency: qHTS inhibition; outcome: qHTS inhibition. The method in brief:
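Recombinant human AChE (50 mU/mL in the enzyme mix) and human liver microsomes (0.25 mg/mL final) were preincubated with compound and NADPH (0.25 mg/mL final) for 30 min at 37 C. Acetylthiocholine/DTNB was then added; thiocholine was read colorimetrically after 10 min at room temperature.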
On the % scale 0 is the no-effect control and ±100 the full control effect.

Chain of Acetylcholinesterase (Homo sapiens) (P22303 whole entry, looked up): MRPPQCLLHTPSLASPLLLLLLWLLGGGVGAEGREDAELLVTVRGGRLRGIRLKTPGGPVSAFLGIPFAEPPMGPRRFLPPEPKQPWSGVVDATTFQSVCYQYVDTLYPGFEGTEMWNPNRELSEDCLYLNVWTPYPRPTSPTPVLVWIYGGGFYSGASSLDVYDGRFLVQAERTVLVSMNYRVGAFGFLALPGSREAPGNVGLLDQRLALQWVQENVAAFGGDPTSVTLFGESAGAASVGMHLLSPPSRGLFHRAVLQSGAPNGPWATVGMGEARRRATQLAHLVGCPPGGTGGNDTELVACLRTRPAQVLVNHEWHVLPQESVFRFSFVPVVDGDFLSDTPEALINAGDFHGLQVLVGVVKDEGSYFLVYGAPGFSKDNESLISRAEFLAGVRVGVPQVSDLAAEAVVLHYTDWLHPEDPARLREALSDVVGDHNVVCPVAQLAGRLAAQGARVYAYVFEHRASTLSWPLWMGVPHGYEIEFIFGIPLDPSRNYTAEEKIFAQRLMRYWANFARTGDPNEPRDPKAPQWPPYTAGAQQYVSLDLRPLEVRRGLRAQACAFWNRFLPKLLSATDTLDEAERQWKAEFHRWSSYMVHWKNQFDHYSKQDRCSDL

For `Cc1ccc(O)c(-n2nc3ccccc3n2)c1`, the Potency entry in test [1], in test [2], in test [3] and in test [4] was “inactive” in each case.

As to `COc1ccc(S(=O)(=O)Nc2nnc(CC(C)C)s2)cc1`, the Potency result in test [1], in test [2], in test [3] and in test [4] was “inactive” in each case.

For the compound `Cc1cc2cc3c(C)cc(=O)oc3c(C)c2o1`, the Potency result in test [1], in test [2], in test [3] and in test [4] was “inactive” in each case.

As to `FC(F)(F)/C(=N\OCC1OCCO1)c1ccc(Cl)cc1`, the Potency result in test [1], in test [2], in test [3] and in test [4] was “inactive” in each case.

In the case of `COC(=O)c1ccc(C(=O)OC)cc1`, the Potency entry in test [1], in test [2], in test [3] and in test [4] was “inactive” in each case.

`CN1CCC[C@@H]1Cc1c[nH]c2ccc(CCS(=O)(=O)c3ccccc3)cc12`: the Potency result in test [1], in test [2], in test [3] and in test [4] was “inactive” throughout.

For the compound `C=Cc1ccc(C)cc1`, the Potency entry in test [1], in test [2], in test [3] and in test [4] was “inactive” throughout.

With `C[C@]12CC[C@@H]3c4ccc(O)cc4CC[C@H]3[C@@H]1C[C@@H](O)[C@@H]2O`, the Potency entry in test [1], in test [2], in test [3] and in test [4] was “inactive” each time.

Regarding `NCCc1ccc(O)c(O)c1`, the result in test [1], in test [2], in test [3] and in test [4] was inactive.

For `COCCCN`, the Potency entry in test [1], in test [2], in test [3] and in test [4] was “inactive” throughout.

On to `NC(N)=NC(N)=NCCc1ccccc1`, for which the Potency result in test [1], in test [2], in test [3] and in test [4] was “inactive” in each case.

Take `O=C1c2cccc(O)c2C(=O)c2c(O)cccc21`: the Potency result in test [1], in test [2], in test [3] and in test [4] was “inactive” throughout.

For `CCOC(=O)NNc1nncc2ccccc12`, the Potency result in test [1], in test [2], in test [3] and in test [4] was “inactive” each time.

For the compound `O=[Se](O)O`, the Potency entry in test [1], in test [2], in test [3] and in test [4] was “inactive” throughout.

`Cc1ccc(NC(=O)N(C)C)cc1NC(=O)N(C)C`: the Potency entry in test [1], in test [2], in test [3] and in test [4] was “inactive” each time.

As for `CCNc1cccc(C)c1`, the Potency result in test [1], in test [2], in test [3] and in test [4] was “inactive” each time.

For the compound `O=C=Nc1ccc(Cl)c(Cl)c1`, the Potency result in test [1], in test [2], in test [3] and in test [4] was “inactive” in each case.

As for `Cc1ccc(S(=O)(=O)O)c(C)c1`, the Potency entry in test [1], in test [2], in test [3] and in test [4] was “inactive” in each case.

As to `COc1cc(CCC(C)=O)ccc1O`, the Potency result in test [1], in test [2], in test [3] and in test [4] was “inactive” throughout.

With `C=CCOC(=O)C(=C)C`, the Potency result in test [1], in test [2], in test [3] and in test [4] was “inactive” throughout.

`CC(=O)c1ccc(O)cc1`: the Potency result in test [1], in test [2], in test [3] and in test [4] was “inactive” throughout.

With `CCO/C([O-])=N/c1c[n+](N2CCOCC2)no1`, the Potency result in test [1], in test [2], in test [3] and in test [4] was “inactive” throughout.

For the compound `C=CCCC`, the Potency entry in test [1], in test [2], in test [3] and in test [4] was “inactive” throughout.

For the compound `N#Cc1cc(NC(=O)C(=O)O)c(Cl)c(NC(=O)C(=O)O)c1`, the Potency entry in test [1], in test [2], in test [3] and in test [4] was “inactive” each time.

For the compound `CCCCCCCCCCCCc1ccccc1`, the Potency entry in test [1], in test [2], in test [3] and in test [4] was “inactive” each time.

In the case of `CC(=O)N[C@@H](CS)C(=O)O`, the Potency entry in test [1], in test [2], in test [3] and in test [4] was “inactive” throughout.

`CC(C)COC(=O)c1ccc(N)cc1`: the Potency entry in test [1], in test [2], in test [3] and in test [4] was “inactive” each time.

`CCCCCC(C)O` (stereo not given): the Potency entry in test [1], in test [2], in test [3] and in test [4] was “inactive” in each case.

`NCCNCCN`: the Potency entry in test [1], in test [2], in test [3] and in test [4] was “inactive” throughout.

Consider `COc1ccc(C(=O)c2ccccc2)c(O)c1`, for which the Potency entry in test [1], in test [2], in test [3] and in test [4] was “inactive” each time.

In the case of `CCCCNc1ccc(NCCCC)c2c1C(=O)c1ccccc1C2=O`, the activity, negative = inhibition in test [1] was -1.89% [at 23.6 µM]. Also, the activity change, negative = inhibition was -0.954% [at 23.6 µM] in test [2], 1.62% [at 23.8 µM] in test [3] and -2.27% [at 23.6 µM] in test [4].

`CC(=O)c1ccc2c(c1)N(CCCN(C)C)c1ccccc1S2`: the Potency result in test [1], in test [2], in test [3] and in test [4] was “inactive” each time.

As for `Cc1cc(C)nc(NS(=O)(=O)c2ccc(N)cc2)n1`, the Potency entry in test [1], in test [2], in test [3] and in test [4] was “inactive” in each case.

`CCCCCCCCOc1ccccc1C(=O)Nc1ccc(C(=O)OCC[N+](C)(CC)CC)cc1`: the Potency was 24.5 µM (active) in test [1], 38.9 µM (active) in test [2] and 12.3 µM (active) in test [3]. Also, the Potency result in test [4] was “inactive”.

For the compound `NC(=O)c1ccccc1N`, the Potency entry in test [1], in test [2], in test [3] and in test [4] was “inactive” each time.

On to `O=C1OCc2ccccc21`, for which the Potency result in test [1], in test [2], in test [3] and in test [4] was “inactive” each time.

Turning to `COC(=O)C1=C(C)NC(C)=C(C(=O)OCC(C)=O)C1c1ccccc1[N+](=O)[O-]` (stereo not given), the Potency result in test [1], in test [2], in test [3] and in test [4] was “inactive” throughout.

On to `CCOc1cc(OCC)c(C(=O)CCC(=O)O)cc1OCC`, for which the Potency result in test [1], in test [2], in test [3] and in test [4] was “inactive” each time.

Turning to `Cc1ccc([N+](=O)[O-])cc1S(=O)(=O)O`, the Potency entry in test [1], in test [2], in test [3] and in test [4] was “inactive” each time.

`O=C(O)c1nc(Cl)c(Cl)c(Cl)c1Cl`: the Potency entry in test [1], in test [2], in test [3] and in test [4] was “inactive” each time.

With `O=C1c2ccccc2CCc2ccccc21`, the Potency entry in test [1], in test [2], in test [3] and in test [4] was “inactive” in each case.

For the compound `CC(C=O)c1ccccc1` (stereo not given), the Potency result in test [1], in test [2], in test [3] and in test [4] was “inactive” in each case.

As for `C=CC(C)(O)CC/C=C(/C)CCC=C(C)C` (stereo not given), the Potency result in test [1], in test [2], in test [3] and in test [4] was “inactive” in each case.

For the compound `O=C(c1ccc(O)cc1O)c1ccc(O)cc1O`, the Potency entry in test [1], in test [2], in test [3] and in test [4] was “inactive” in each case.

On to `COc1ccc(COC(C)=O)cc1`, for which the Potency result in test [1], in test [2], in test [3] and in test [4] was “inactive” each time.

Regarding `O=C1OC(=O)C2CC=CCC12` (stereo not given), the Potency result in test [1], in test [2], in test [3] and in test [4] was “inactive” in each case.

Turning to `CC(=O)c1ccc(OCC(=O)N2CCCCC2)cc1`, the Potency entry in test [1], in test [2], in test [3] and in test [4] was “inactive” each time.

Regarding `CCC(=O)O`, the Potency result in test [1], in test [2], in test [3] and in test [4] was “inactive” in each case.

As for `ClCCCl`, the Potency result in test [1], in test [2], in test [3] and in test [4] was “inactive” throughout.

Turning to `CC(C)C(=O)Nc1ccc([N+](=O)[O-])c(C(F)(F)F)c1`, the Potency result in test [1], in test [2], in test [3] and in test [4] was “inactive” each time.

As for `NC(=O)N(O)[C@@H]1COc2cc(OCc3ccccc3)ccc21`, the Potency result in test [1], in test [2], in test [3] and in test [4] was “inactive” throughout.

For the compound `CCN(CC)CC1CCCCN1CC(=O)N1c2ccccc2C(=O)Nc2cccnc21` (stereo not given), the Potency entry in test [1], in test [2], in test [3] and in test [4] was “inactive” in each case.

As for `COC(C)COC(C)COC(C)CO` (stereo not given), the Potency result in test [1], in test [2], in test [3] and in test [4] was “inactive” in each case.

With `C=C(C)C(=O)OCCCCCCCCCCCCC`, the Potency result in test [1], in test [2], in test [3] and in test [4] was “inactive” each time.

Consider `CCc1cc(C(C)(C)C)c(O)c(C(C)(C)C)c1`, for which the Potency result in test [1], in test [2], in test [3] and in test [4] was “inactive” in each case.

`CCCCCCC(=O)O`: the Potency result in test [1], in test [2], in test [3] and in test [4] was “inactive” throughout.

In the case of `CC(C)=CCC/C(C)=C/C(=O)O`, the Potency result in test [1], in test [2], in test [3] and in test [4] was “inactive” each time.

As to `C[N+]1(C)CCC(=C(c2ccccc2)c2ccccc2)CC1`, the Potency result in test [1], in test [2], in test [3] and in test [4] was “inactive” in each case.

`Cc1ccc(C(=O)c2ccccc2)cc1`: the Potency entry in test [1], in test [2], in test [3] and in test [4] was “inactive” throughout.

Consider `CCOC(=O)OC(C)OC1=C(C(=O)Nc2ccccn2)N(C)S(=O)(=O)c2ccccc21` (stereo not given), for which the Potency result in test [1], in test [2], in test [3] and in test [4] was “inactive” in each case.
